High-throughput results (PubChem)
Sampled rows, rich in hits. Any-hit rate of the full collection: about 7.9%.
KB-V1 cytotox: kills drug-selected multidrug resistant KB-V1 cells; AID 1347076; Potency, µM (titrated, usually from 46.1 µM), actives largely listed as cytotoxic; 400,000 tested, 3.4% active; KB-V1 MDR cells viability, CellTiter-Glo, 72 h; also: nearly all actives have a fitted effect of over 60% in size
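qHTS viability screen in drug-selected KB-V1 MDR cells: 72 h compound treatment at 37 degrees C, ATP luminescence end point.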
SW480 rereplic: inducers of DNA re-replication in SW480 colon cancer cells. 340,000 tested, 1.8% active. SW480 DNA re-replication, Hoechst DNA content imaging, 48 h. Potency, µM (doses to about 46.1 µM), actives largely listed as activators; also: nearly all actives have a fitted effect of over 55% in size
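Readout is total intensity of Hoechst-stained nuclei, excited at 405 nm and collected at 500-530 nm. Compound treatment lasted 48 hr at 37 C in 5% CO2 before staining.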
MCF10A rereplic: DNA re-replication induction in MCF 10a cells. MCF 10A DNA re-replication, Hoechst nuclear intensity, 48 h. Potency, µM (titrated, usually from 46.1 µM), actives largely listed as activators. 350,000 tested, 2.9% active. AID 624296; also: nearly all actives have a fitted effect of over 50% in size
HT1080 IDH1KD tx: kills HT-1080 cells with IDH1 knockdown; HT-1080 IDH1 knockdown viability, ATP luminescence, 48 h; Potency, µM (series often up to 46.1 µM), actives largely listed as cytotoxic; 360,000 tested, 2% active; AID 686971
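Cytotoxicity counter-line: IDH1KD HT-1080, 48 h, CellTiter-Glo. Curves classed by r2, magnitude and activity.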
HT1080NT lethal: kills 2HG-producing HT-1080-NT fibrosarcoma cells | Potency, µM (top dose mostly 46.1 µM), most hits filed as cytotoxic | 360,000 tested, 1.6% active | HT-1080-NT fibrosarcoma viability, CellTiter-Glo ATP luminescence, 48 h;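 also: NT is the 2HG producing partner of a matched IDH1 knockdown line; nearly all actives have a fitted effect of over 55% in size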
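Luminescent CellTiter-Glo readout after 48 hours of compound exposure at 37 degrees C defined viability of HT-1080-NT cells. Activity was normalized to DMSO wells and cell-free media wells; concentration-response curves were fitted and assigned curve classes.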
KB-3-1 cytotox: kills parental KB-3-1 adenocarcinoma cells. 400,000 tested, 1.4% active. Potency, µM (series often up to 46.1 µM), most hits filed as cytotoxic. KB-3-1 viability, CellTiter-Glo ATP luminescence, 72 h; also: nearly all actives have a fitted effect of over 60% in size
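72 h, 37 °C compound treatment of KB-3-1 parental cells; CellTiter-Glo added, 10 min, luminescence read. Data corrected against DMSO-only plates and normalized before curve fitting.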
Large screens that a line does not name were inactive; ! = not active in a repeat. Calls follow the shape of the dose curve; as a rule, active = well fitted curve in the direction sought with a large enough effect; inconclusive = small, poorly fitted or top-dose-only effect, or another doubt; inactive = no such curve, though single readings can be large; an effect the other way counts as inactive or inconclusive.

CCC(=O)Nc1ccc(C=C(C(C)=O)C(C)=O)cc1	MCF10A rereplic 16.4µM, KB-3-1 cytotox inconclusive
COC(=O)N/N=C/c1cc(C)n(-c2cccc3ccccc23)c1C	KB-V1 cytotox 21µM, MCF10A rereplic inconclusive, KB-3-1 cytotox inconclusive
CCC1(c2ccccc2)ON(c2c(Br)cccc2Br)C1=O (configuration not stated)	KB-V1 cytotox inconclusive, SW480 rereplic inconclusive, MCF10A rereplic 11.6µM, HT1080 IDH1KD tx 18.4µM, HT1080NT lethal inconclusive
CCN(CC)S(=O)(=O)c1cccc(C(=O)NCc2ccccc2)c1	none
COc1cccc(/C=N/Nc2ccc(C(=O)O)cc2)c1O	KB-V1 cytotox inconclusive, HT1080 IDH1KD tx 21µM, HT1080NT lethal 18µM, KB-3-1 cytotox 16µM
CCCCCc1ccc(-c2cn(Cc3ccc(C(=O)c4ccccc4)cc3)nn2)cc1	KB-V1 cytotox 7.3µM!, MCF10A rereplic inconclusive, KB-3-1 cytotox 7.3µM!
COc1cc(/C=C/C(=O)O)ccc1O	SW480 rereplic inconclusive, MCF10A rereplic inconclusive
COc1ccc2c(c1)nc(SCC(=O)c1ccc(Br)s1)n2C	KB-V1 cytotox inconclusive, SW480 rereplic inconclusive, MCF10A rereplic 14.6µM
CCC(=O)N1CCC(NC(=O)Nc2ccc(OC(F)(F)F)cc2)CC1	none
CCc1nn(CC(=O)NCCCN2CCOCC2)c(=O)c2cc3sccc3n12	none
O=c1[nH]c(=S)ccn1C1OC(CO)C(O)C1O (configuration not stated)	KB-V1 cytotox inconclusive, MCF10A rereplic inconclusive, HT1080NT lethal inconclusive, KB-3-1 cytotox 9.2µM
CCOC(=O)c1c(NC(=O)CSc2nnc(CNC(=O)c3ccco3)n2C)sc2c1CCC2	KB-V1 cytotox 21µM
CCOC(=O)C1=CCN(S(=O)(=O)c2ccccc2Br)C1c1cccc(C)c1 (configuration not stated)	none (no result: SW480 rereplic, MCF10A rereplic)
O=C1COc2ccc(S(=O)(=O)Nc3ccc(F)cc3)cc2N1	none
O=C(CCCCCNC(=O)c1ccccc1)N/N=C/c1ccco1	none
Nc1cc2c(cc1C(=O)c1cccc(Br)c1)OCCO2	SW480 rereplic inconclusive, MCF10A rereplic 21µM, HT1080 IDH1KD tx inconclusive, KB-3-1 cytotox inconclusive
Cc1cc(C)cc(NC(=O)N2CCC(c3nc4ccccc4o3)CC2)c1	none
Cc1cc(C)cc(N2C(=O)C=CC2=O)c1	SW480 rereplic 16.4µM, MCF10A rereplic 6.51µM, HT1080 IDH1KD tx inconclusive, HT1080NT lethal inconclusive, KB-3-1 cytotox inconclusive
C[C@H]1CN([C@@H](C)CO)C(=O)CCCn2nncc2CO[C@@H]1CN(C)S(=O)(=O)c1ccc(Oc2ccccc2)nc1	none (no result: SW480 rereplic, MCF10A rereplic)
COc1ccc(NS(=O)(=O)c2ccc(NC(=S)NC(=O)C(C)C)cc2)cc1	none
O=S(=O)(NCC(c1ccco1)N1CCc2ccccc2C1)c1ccc(Br)cc1 (configuration not stated)	MCF10A rereplic 4.1µM, HT1080 IDH1KD tx inconclusive, HT1080NT lethal inconclusive
COc1cccc(C2=CC(c3ccc(OC)c(OC)c3OC)n3ncnc3N2)c1 (configuration not stated)	none (no result: SW480 rereplic, MCF10A rereplic, HT1080 IDH1KD tx, HT1080NT lethal)
CC1CN=C(Nc2cccc(S(=O)(=O)N(C)C)c2)S1 (configuration not stated)	none
CC(=O)c1cccc(NC(=O)CSc2nc(N3CCCCC3)nc(N3CCCCC3)n2)c1	SW480 rereplic 2.24µM
CC1=C([N+](=O)[O-])C(c2ccccc2)C2=C(N1)c1ccccc1C2=O (configuration not stated)	KB-V1 cytotox 4.6µM, SW480 rereplic inconclusive, MCF10A rereplic inconclusive, HT1080 IDH1KD tx inconclusive, HT1080NT lethal inconclusive, KB-3-1 cytotox 0.82µM
COc1ccc(-n2cc(-c3ccc(C)cc3)[n+]3c2SCC3)cc1	MCF10A rereplic inconclusive, HT1080 IDH1KD tx 2.31µM, HT1080NT lethal 2.91µM, KB-3-1 cytotox inconclusive
COCCN=C1N[C@@H](c2ccccc2)C(C(=O)OC)=C(C)N1Cc1ccccc1	none
COC(=O)c1nc(NC(=O)c2ccccc2Cl)n[nH]1	none
S=C(Nc1ccc(Nc2ccccc2)cc1)NC1CCCCCC1	KB-V1 cytotox inconclusive, SW480 rereplic 20.6µM, HT1080 IDH1KD tx inconclusive, HT1080NT lethal inconclusive, KB-3-1 cytotox inconclusive
CC(C)c1ccc(/C=N/NC(=O)c2ccccn2)cc1	HT1080 IDH1KD tx inconclusive, HT1080NT lethal inconclusive
CCc1nc2ccc(C(=O)N3CCN(S(=O)(=O)CC)CC3)cn2c1N(C)CCC(C)C	none (no result: SW480 rereplic, MCF10A rereplic)
